This is an account of results in PubChem BioAssay (NCATS).

Assay in all cases: qHTS profiling for inhibitors of Plasmodium falciparum proliferation (AID 504749); also: nearly all actives have a fitted effect of over 60% in size
Common to all, as to conditions: P. falciparum in erythrocytes, SYBR Green DNA, 72 h; series mostly up to 28.7 µM
(qHTS replaces the single test concentration by a dilution series.)

One test concerns CP192. The method in brief: (§1)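 P. falciparum-infected erythrocytes (0.3% parasitemia, 2.5% hematocrit) incubated with compound 72 h at 37 C, 5% CO2. Parasite DNA detected by SYBR Green after lysis, overnight at room temperature; normalised to 0.29 uM artemisinin and DMSO.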
The test system of a further test is CP194. The method in brief: as §1
Another test relates to CP201. An outline of the steps: as §1
Another test relates to CP203. The method in brief:
as §1

For the next test, the system named is CP211. The method in brief: as §1
For another test, the system named is CP215. The method in brief: as §1
A further test deals with CP217. The method in brief:
as §1

The next test has as its system CP237. The method in brief: as §1
Another test deals with CP238. An outline of the steps: as §1
In another test the test system is CP247. An outline of the steps:
as §1

Results filed as inconclusive are left out. Active and inactive are the calls of the source. Calls follow the shape of the dose curve; as a rule, active = well fitted inhibition curve with a large enough effect; inconclusive = small, poorly fitted or top-dose-only effect; inactive = flat fitted curve, though single readings scatter.
Potency is read from the fitted curve at half-maximal effect.

For the compound `CC(C)NCC(O)c1ccc(O)c(O)c1` (stereo not given), the Potency result in the test with CP192, in the test on CP194, with CP201, in the test on CP203, with CP211 and with CP215 was “inactive” each time. Also, the Potency result with CP217, with CP237, in the test with CP238 and with CP247 was “inactive” throughout.
For `N[C@@H](Cc1c[nH]c2ccc(O)cc12)C(=O)O`, the Potency entry in the test with CP192, in the test on CP194, with CP201, in the test on CP203, with CP211 and in the test on CP215 was “inactive” each time. In addition, the Potency entry with CP217, in the test with CP237, with CP238 and with CP247 was “inactive” in each case.
Regarding `COc1nc(C)nc(Cl)c1NC1=NCCN1`, the Potency entry with CP192, in the test on CP194, with CP201, in the test on CP203, in the test with CP211 and in the test on CP215 was “inactive” each time. The Potency result with CP217, in the test on CP237, in the test with CP238 and in the test on CP247 was “inactive” each time.
For the compound `CN(C)c1nc(N(C)C)nc(N(C)C)n1`, the Potency result in the test on CP192, in the test with CP194, in the test on CP201, in the test on CP203, in the test with CP211 and with CP215 was “inactive” throughout. For the same compound, the Potency entry with CP217, in the test on CP237, in the test on CP238 and with CP247 was “inactive” throughout.
As for `Nc1nnc(-c2cccc(Cl)c2Cl)c(N)n1`, the Potency result in the test with CP192, in the test on CP194, with CP201, with CP203, in the test with CP211 and in the test on CP215 was “inactive” throughout. Besides, the Potency entry with CP217, with CP237, with CP238 and in the test on CP247 was “inactive” each time.
For the compound `CC(C)(Oc1ccc(C2CC2(Cl)Cl)cc1)C(=O)O` (stereo not given), the Potency entry with CP192, in the test on CP194, with CP201, in the test on CP203, with CP211 and in the test on CP215 was “inactive” in each case. Further, the Potency entry with CP217, in the test with CP237, in the test with CP238 and in the test on CP247 was “inactive” in each case.
On to `NS(=O)(=O)c1cc2c(cc1Cl)NCNS2(=O)=O`, for which the Potency entry in the test with CP192, with CP194, with CP201, in the test with CP203, in the test with CP211 and in the test on CP215 was “inactive” throughout. Moreover, the Potency result with CP217, in the test with CP237, with CP238 and with CP247 was “inactive” in each case.
Turning to `CC(C)NCC(O)COc1ccc(CCOCC2CC2)cc1` (stereo not given), the Potency result in the test with CP192, in the test on CP194, with CP201, with CP203, in the test with CP211 and in the test on CP215 was “inactive” each time. Moreover, the Potency entry in the test with CP217, in the test with CP237, in the test with CP238 and in the test with CP247 was “inactive” throughout.
Regarding `CC1(CN2CCC(n3c(=O)[nH]c4ccccc43)CC2)OCc2ccccc2-n2cccc21` (stereo not given), in the test with CP192, the Potency result was “inactive”.
In the case of `CC(CCc1ccc(O)cc1)NCCc1ccc(O)c(O)c1` (stereo not given), the Potency result in the test with CP192, in the test with CP194, in the test with CP201, with CP203, in the test with CP211 and in the test with CP215 was “inactive” each time. The Potency result in the test with CP217, with CP237, with CP238 and with CP247 was “inactive” in each case.
Regarding `NC(=O)NO`, the Potency entry with CP192, in the test on CP194, in the test with CP201, with CP203, with CP211 and with CP215 was “inactive” throughout. In addition, the Potency result in the test on CP217, in the test on CP237, in the test with CP238 and in the test on CP247 was “inactive” each time.
Take `CC(C)C(=O)Nc1ccc([N+](=O)[O-])c(C(F)(F)F)c1`: the Potency result in the test with CP192, in the test on CP194, in the test on CP201, with CP203, in the test with CP211 and in the test on CP215 was “inactive” each time. Also, the Potency result in the test with CP217, in the test on CP237 and in the test with CP238 was “inactive” throughout.
Consider `Cn1cnc2c1c(=O)[nH]c(=O)n2C`, for which the Potency entry with CP192, in the test on CP194, in the test with CP201, in the test with CP203, in the test on CP211 and in the test on CP215 was “inactive” each time. For the same compound, the Potency entry with CP217, in the test on CP237, with CP238 and with CP247 was “inactive” each time.
As to `CCCNCC(O)COc1ccccc1C(=O)CCc1ccccc1` (stereo not given), the Potency in the test with CP192 is 2130 nM (active); with CP194 it was 3380 nM (active); with CP201 it was 6750 nM (active); in the test with CP203, 1690 nM (active); with CP211, 4780 nM (active); with CP215 it was 1510 nM (active). Also, the Potency was 891 nM (active) in the test with CP217, 447 nM (active) with CP237, 1000 nM (active) in the test on CP238 and 1000 nM (active) with CP247.
As to `CCC1(c2ccccc2)C(=O)NCNC1=O`, the Potency result with CP192, with CP194, with CP201, with CP203, with CP211 and with CP215 was “inactive” each time. Further, the Potency result in the test on CP217, in the test on CP237, with CP238 and in the test on CP247 was “inactive” throughout.
On to `NCCS(=O)(=O)O`, for which the Potency result in the test with CP192, in the test on CP194, in the test with CP201, in the test on CP203, in the test with CP211 and in the test with CP215 was “inactive” in each case. The Potency result in the test on CP217, in the test with CP237, in the test on CP238 and in the test on CP247 was “inactive” each time.
Turning to `Cc1cn([C@H]2C=C[C@@H](CO)O2)c(=O)[nH]c1=O`, the Potency result in the test on CP192, with CP194, with CP201, with CP203, with CP211 and with CP215 was “inactive” in each case. The Potency result with CP217, in the test on CP237, with CP238 and with CP247 was “inactive” each time.
With `Cn1c(=O)c2c(ncn2C)n(C)c1=O`, the Potency entry with CP192, in the test with CP194, in the test on CP201, with CP203, with CP211 and in the test with CP215 was “inactive” in each case. Moreover, the Potency result in the test with CP217, with CP237, in the test with CP238 and with CP247 was “inactive” in each case.
As to `CN1CCC(=C2c3ccccc3C=Cc3ccccc32)CC1`, the Potency result in the test on CP192, in the test with CP194, in the test with CP201, in the test on CP203, in the test on CP211 and in the test on CP215 was “inactive” throughout. The Potency entry in the test on CP217, with CP237, with CP238 and with CP247 was “inactive” each time.
On to `CN1CCN2c3ccccc3Cc3ccccc3C2C1` (stereo not given), for which the Potency result in the test on CP192, with CP194, in the test on CP201, with CP203, in the test on CP211 and in the test on CP215 was “inactive” each time. The Potency entry in the test on CP217, in the test on CP237, in the test with CP238 and in the test on CP247 was “inactive” in each case.
On to `CN1C(C(=O)Nc2ccccn2)=C(O)c2ccccc2S1(=O)=O`, for which the Potency result with CP192, in the test on CP194, in the test with CP201, in the test on CP203, in the test with CP211 and with CP215 was “inactive” in each case. The Potency result in the test with CP217, in the test with CP237, with CP238 and with CP247 was “inactive” each time.
As to `COC(=O)Nc1nc2ccc(C(=O)c3cccs3)cc2[nH]1`, the Potency result in the test on CP192, in the test on CP194, in the test with CP201, with CP203, in the test with CP211 and in the test on CP215 was “inactive” in each case. For the same compound, the Potency result in the test on CP217, with CP237, in the test on CP238 and in the test on CP247 was “inactive” throughout.
Regarding `CC(=O)OCC(CCn1cnc2cnc(N)nc21)COC(C)=O`, the Potency entry in the test on CP192, in the test with CP194, with CP201, in the test on CP203, in the test with CP211 and in the test on CP215 was “inactive” throughout. In addition, the Potency result in the test on CP217, in the test with CP237, in the test on CP238 and in the test on CP247 was “inactive” in each case.
For the compound `Cc1cn([C@H]2C[C@H](N=[N+]=[N-])[C@@H](CO)O2)c(=O)[nH]c1=O`, the Potency entry in the test with CP192, with CP194, with CP201, with CP203, with CP211 and with CP215 was “inactive” in each case. For the same compound, the Potency result in the test with CP217, in the test on CP237, in the test on CP238 and with CP247 was “inactive” each time.
Take `COc1ccccc1OCC(O)CN1CCN(CC(=O)Nc2c(C)cccc2C)CC1` (stereo not given): the Potency entry in the test on CP192, with CP194, in the test on CP201, in the test with CP203, with CP211 and in the test with CP215 was “inactive” each time. Further, the Potency entry in the test with CP217, with CP237, in the test on CP238 and in the test on CP247 was “inactive” throughout.
With `NCCc1cnc[nH]1`, the Potency entry in the test on CP192, in the test on CP194, with CP201, in the test on CP203, with CP211 and in the test on CP215 was “inactive” in each case. For the same compound, the Potency result in the test with CP217, in the test with CP237, in the test with CP238 and in the test with CP247 was “inactive” in each case.
For the compound `CC(C)Cc1ccc(C(C)C(=O)O)cc1` (stereo not given), the Potency result with CP192, in the test on CP194, with CP201, in the test with CP203, with CP211 and with CP215 was “inactive” in each case. Further, the Potency entry with CP217, in the test with CP237, in the test on CP238 and in the test on CP247 was “inactive” each time.
As for `NCCCCCC(=O)O`, the Potency result in the test with CP192, with CP194, in the test with CP201, in the test with CP203, with CP211 and in the test on CP215 was “inactive” each time. In addition, the Potency result in the test with CP217, with CP237, in the test on CP238 and in the test on CP247 was “inactive” each time.
Turning to `Cc1cc(C(C)(C)C)c(O)c(C)c1CC1=NCCN1`, the Potency result with CP192, in the test with CP194, in the test on CP201, in the test on CP203, in the test with CP211 and in the test with CP215 was “inactive” each time. For the same compound, the Potency entry in the test on CP217, with CP237, in the test on CP238 and in the test with CP247 was “inactive” each time.
As for `COc1ccccc1N1CCN(CC(O)COc2cccc3ccccc23)CC1` (stereo not given), the Potency entry in the test on CP192, with CP194, with CP201, with CP203, in the test with CP211 and in the test on CP215 was “inactive” in each case. Also, the Potency result in the test on CP217, in the test with CP237, in the test with CP238 and in the test with CP247 was “inactive” throughout.
`CC(C)(C)C(=O)Oc1ccc(S(=O)(=O)Nc2ccccc2C(=O)NCC(=O)O)cc1`: the Potency entry in the test with CP192, in the test on CP194, in the test with CP201, in the test with CP203, in the test on CP211 and in the test on CP215 was “inactive” in each case. Besides, the Potency entry in the test on CP217, with CP237, in the test on CP238 and in the test on CP247 was “inactive” in each case.
Take `C[C@](N)(Cc1ccc(O)c(O)c1)C(=O)O`: the Potency entry in the test with CP192, in the test on CP194, in the test on CP201, in the test on CP203, with CP211 and in the test with CP215 was “inactive” each time. Further, the Potency result with CP217, in the test on CP237, with CP238 and with CP247 was “inactive” each time.
